Experimental data published in the supplement of paper PMC13172266.
Structures can show the parent of a compound that is named as a salt.

Key:
Test in all cases: cell proliferation relative to vehicle (% of vehicle); higher = less growth inhibition
Details in all cases: 72 h
[1] = test system: U2932 TK216-resistant clone 2
How it was run: (§1)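 A targeted inhibitor library of 348 compounds was tested on the ABC-DLBCL line U2932, both parental and two clones made resistant to an ETS-targeting agent by repeated exposure over almost a year. Cells were grown at 37°C and 5% CO2 in medium with 10% FBS, then treated at 500 nM or 50 nM for 72 h. MTT was added for 4 h, stopped with 25% SDS, and absorbance was read on a Cytation 3. Proliferation is reported as percent of proliferating cells relative to vehicle (DMSO).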

[2] = test system: U2932 TK216-resistant clone 3
How it was run: as §1

U2932 parental = test system: U2932 parental
How it was run: as §1

Row | Compound | cell proliferation ([1]; 50 nM) | cell proliferation ([1]; 500 nM) | cell proliferation ([2]; 50 nM) | cell proliferation ([2]; 500 nM) | cell proliferation (U2932 parental; 50 nM) | cell proliferation (U2932 parental; 500 nM)
1 | Nc1ncn([C@H]2C[C@H](O)[C@@H](CO)O2)c(=O)n1 [Decitabine] | 72.5 | 59.1 | 92.9 | 78.3 | 85.1 | 73.1
2 | O=C(CCCCCCNC(=O)c1cnc(N(c2ccccc2)c2ccccc2)nc1)NO [Rocilinostat (ACY-1215)] | 104 | 104 | 110 | 96.5 | 98.5 | 92.2
3 | Nc1ccn([C@@H]2O[C@H](CO)[C@@H](O)C2(F)F)c(=O)n1 [Gemcitabine] | 15.3 | 14.9 | 20.1 | 19.1 | 12.5 | 14.6
4 | Cc1cn([C@H]2O[C@@H](CO)[C@H](O)[C@H]2F)c(=O)[nH]c1=O [Clevudine] | 100 | 103 | 96.2 | 103 | 98.8 | 96.8
5 | Nc1nc(Nc2ccc(S(N)(=O)=O)cc2)nn1C(=O)c1c(F)cccc1F | 103 | 85.3 | 102 | 78.1 | 98.8 | 87.7
6 | COc1cc(Nc2nc3ccccc3nc2NS(=O)(=O)c2ccc(NC(=O)c3ccc(C)c(OC)c3)cc2)cc(OC)c1 | 98.5 | 106 | 104 | 103 | 105 | 104
7 | CN1C(=O)C(Cc2c[nH]c3ccccc23)NC1=S (centres undefined) [Necrostatin-1] | 103 | 93.1 | 95.6 | 102 | 95 | 94.8
8 | Cc1cc(Nc2cc(N3CCN(C)CC3)nc(/C=C/c3ccccc3)n2)n[nH]1 | 82 | 66.1 | 97.6 | 48.9 | 93 | 46
9 | CCc1nc(-c2cccc(C)c2)c(-c2ccnc(NC(=O)c3ccccc3)c2)s1 | 103 | 97.7 | 98.4 | 103 | 104 | 101
10 | O=C(/C=C/c1ccc(CN(CCO)CCc2c[nH]c3ccccc23)cc1)NO [LAQ824 (Dacinostat)] | 41.2 | 5.42 | 48.6 | 12.4 | 33.6 | 0.789
11 | C=CCn1c(=O)c2cnc(Nc3ccc(N4CCN(C)CC4)cc3)nc2n1-c1cccc(C(C)(C)O)n1 | 89.6 | 20.5 | 99.7 | 38.7 | 94.7 | 33.1
12 | Cc1nc(Nc2ncc(C(=O)Nc3c(C)cccc3Cl)s2)cc(N2CCN(CCO)CC2)n1 [Dasatinib] | 74.2 | 63.7 | 66.1 | 52.4 | 75 | 60.9
13 | CCNc1nc(Nc2cc(F)c(C(=O)N3CCOCC3)cc2OC)ncc1C(F)(F)F | 101 | 97.4 | 97.8 | 104 | 104 | 101
14 | CC1(C)CCC(CN2CCN(c3ccc(C(=O)NS(=O)(=O)c4ccc(NCC5CCOCC5)c([N+](=O)[O-])c4)c(Oc4cnc5[nH]ccc5c4)c3)CC2)=C(c2ccc(Cl)cc2)C1 | 74.5 | 29.9 | 84.4 | 35.1 | 90.7 | 66.9
15 | CN(NC(=O)CC(=O)NN(C)C(=S)c1ccccc1)C(=S)c1ccccc1 [Elesclomol (STA-4783)] | 0.164 | -0.212 | -0.901 | -3.67 | 0.103 | -1.37
16 | O=C(Nc1ccc(OC(F)(F)F)cc1)c1sccc1NCc1ccnc2ccccc12 | 105 | 101 | 105 | 109 | 100 | 98.9
17 | Cc1nc(NC(=O)N2CCC[C@H]2C(N)=O)sc1-c1ccnc(C(C)(C)C(F)(F)F)c1 | 98.4 | 78.7 | 96.2 | 85 | 97.7 | 91
18 | COc1cc(Nc2c(C#N)cnc3cc(OCCCN4CCN(C)CC4)c(OC)cc23)c(Cl)cc1Cl [Bosutinib (SKI-606)] | 106 | 73.1 | 103 | 63.3 | 98.5 | 83.4
19 | COc1ccc(-c2nc(N3CCOCC3)c3sc(CN(C)c4ncc(C(=O)NO)cn4)cc3n2)cn1 | 0.345 | 2.02 | 3.18 | 9.31 | 0.767 | 3.78
20 | Cn1cncc1[C@@](N)(c1ccc(Cl)cc1)c1ccc2c(c1)c(-c1cccc(Cl)c1)cc(=O)n2C [Tipifarnib] | 91.9 | 90.6 | 71.5 | 74.9 | 62.7 | 62.5
21 | CCc1ccc(/C=C2/SC(=S)NC2=O)cc1 | 105 | 103 | 102 | 99.4 | 94.2 | 104
22 | Clc1ccc(C2(c3ccc(-c4cn[nH]c4)cc3)CCNCC2)cc1 | 88.5 | 48.2 | 94.6 | 73.6 | 93 | 75.5
23 | Cc1csc(-c2nnc(Nc3ccc(Oc4ncccc4-c4ccnc(N)n4)cc3)c3ccccc23)c1 | 88 | 99.7 | 80.5 | 78 | 66.9 | 61.8
24 | CN(C)CCOc1ccc(-c2nc(-c3ccncc3)c(-c3ccc4c(c3)CC/C4=N\O)[nH]2)cc1 | 93.3 | 89.5 | 96.6 | 97.4 | 93.3 | 94.8
25 | O=c1cc(-c2cccc3c2Sc2ccccc2S3)oc(N2CCOCC2)c1 | 108 | 102 | 98.8 | 95.3 | 102 | 103

Row | Compound | cell proliferation ([1]; 50 nM) | cell proliferation ([1]; 500 nM) | cell proliferation ([2]; 50 nM) | cell proliferation ([2]; 500 nM) | cell proliferation (U2932 parental; 50 nM) | cell proliferation (U2932 parental; 500 nM)
26 | CN(C)Cc1ccc(S(=O)(=O)n2ccc(/C=C/C(=O)NO)c2)cc1 [Resminostat] | 99.1 | 93.8 | 92 | 90.4 | 93.4 | 84.7
27 | O=C(/C=C\n1cnc(-c2cc(C(F)(F)F)cc(C(F)(F)F)c2)n1)NNc1cnccn1 | 87.7 | 36.3 | 58.9 | 57.6 | 82.9 | 44.1
28 | O=C(Cc1ccc(-c2ccc(OCCN3CCOCC3)cc2)cn1)NCc1ccccc1 | 14.1 | 8.36 | 20.3 | 8.01 | 13.9 | 9.55
29 | COCCOc1ccc2c(c1)ncn2-c1ccc2cccc(N3CCC(N)CC3)c2n1 | 107 | 106 | 103 | 94 | 99.8 | 90.4
30 | COc1ccc(C2=N[C@@H](c3ccc(Cl)cc3)[C@@H](c3ccc(Cl)cc3)N2C(=O)N2CCNC(=O)C2)c(OC(C)C)c1 [Nutlin-3] | 106 | 97.3 | 109 | 103 | 99.8 | 99.6
31 | Cc1ccc(F)c(NC(=O)Nc2ccc(-c3cccc4[nH]nc(N)c34)cc2)c1 [Linifanib (ABT-869)] | 99.8 | 93.1 | 99 | 95.7 | 90.6 | 107
32 | Cn1cnc2c(F)c(Nc3ccc(Br)cc3Cl)c(C(=O)NOCCO)cc21 [Selumetinib (AZD6244)] | 106 | 95.8 | 97 | 90.1 | 99.3 | 101
33 | Cn1nnc2c(C(N)=O)ncn2c1=O [Temozolomide] | 110 | 110 | 107 | 100 | 98.8 | 96.5
34 | CO[C@H]1C[C@@H]2CC[C@@H](C)[C@@](O)(O2)C(=O)C(=O)N2CCCC[C@H]2C(=O)O[C@H]([C@H](C)C[C@@H]2CC[C@@H](OP(C)(C)=O)[C@H](OC)C2)CC(=O)[C@H](C)/C=C(\C)[C@@H](O)[C@@H](OC)C(=O)[C@H](C)C[C@H](C)/C=C/C=C/C=C/1C [Ridaforolimus (Deforolimus, MK-8669)] | 67.9 | 64.3 | 62.2 | 58.5 | 56.4 | 57.2
35 | S=C(NCc1ccc2c(c1)OCO2)N1CCN(c2ncnc3c2oc2ccccc23)CC1 [Amuvatinib (MP-470)] | 102 | 109 | 107 | 104 | 100 | 101
36 | CN(C)C(=N)NC(=N)N [Metformin HCl] | 110 | 102 | 113 | 108 | 99.9 | 98.9
37 | CCCCCCCCc1ccc(CCC(N)(CO)CO)cc1 [Fingolimod (FTY720) HCl] | 99.3 | 102 | 99.6 | 96.1 | 98.3 | 94.8
38 | O=C(c1ccc(/C=C/c2n[nH]c3ccccc23)cc1)N1CCNCC1 | 109 | 91 | 104 | 82.4 | 95 | 72.2
39 | C[C@@H]1CC(=O)c2c(ccc3c2C(=O)c2cccc(O)c2C3=O)C1 | 102 | 98.5 | 104 | 92.5 | 87.5 | 97
40 | CC(C=CC(=O)NO)=CC(C)C(=O)c1ccc(N(C)C)cc1 (centres undefined) [Trichostatin A (TSA)] | 68.3 | 8.5 | 74.5 | 4.96 | 67.2 | 2.14
41 | COc1cc2c(Oc3ccc4[nH]c(C)cc4c3F)ncnc2cc1OCCCN1CCCC1 [Cediranib (AZD2171)] | 105 | 92.6 | 99.8 | 83 | 96.7 | 90.4
42 | CO[C@H]1C[C@@H]2CC[C@@H](C)[C@@](O)(O2)C(=O)C(=O)N2CCCC[C@H]2C(=O)O[C@H]([C@H](C)C[C@@H]2CC[C@@H](OC(=O)C(C)(CO)CO)[C@H](OC)C2)CC(=O)[C@H](C)/C=C(\C)[C@@H](O)[C@@H](OC)C(=O)[C@H](C)C[C@H](C)/C=C/C=C/C=C/1C | 68.3 | 64.8 | 65 | 65.1 | 59.6 | 58.9
43 | CCC(C)(C)C(=O)O[C@H]1C[C@@H](C)C=C2C=C[C@H](C)[C@H](CC[C@@H]3C[C@@H](O)CC(=O)O3)[C@H]21 [Simvastatin] | 91.4 | 88.7 | 98.4 | 89.1 | 90.5 | 87.4
44 | COc1ccc(F)c(F)c1C(=O)c1cnc(NC2CCN(S(C)(=O)=O)CC2)nc1N | 92 | 53.5 | 89.4 | 66.7 | 90.5 | 63.3
45 | CCCCOc1c(C(=O)c2c(F)cc(C)cc2F)c[nH]c2nncc1-2 | 78.8 | 59.3 | 92.2 | 58.9 | 89.3 | 77.1
46 | OCCn1cc(-c2ccc3c(c2)CC/C3=N\O)c(-c2ccncc2)n1 | 105 | 106 | 97 | 91.9 | 105 | 103
47 | Cc1cccc(-c2[nH]c(CNc3ccccc3F)nc2-c2ccc3ncnn3c2)n1 | 106 | 102 | 99.6 | 106 | 104 | 98.6
48 | Cc1cc(Nc2nc(N[C@@H](C)c3ncc(F)cn3)ncc2Cl)[nH]n1 | 116 | 108 | 105 | 117 | 96.7 | 91.5
49 | c1cc(-c2cnn3cc(-c4ccc(OCCN5CCCCC5)cc4)cnc23)ccn1 [Dorsomorphin 2HCl] | 113 | 98 | 119 | 108 | 110 | 98.3
